# Structures can show the parent of a compound that is named as a salt. ± gives the standard deviation of the averaged measurements.
# Test system: Toxoplasma gondii RH (in HFF)
# Assay: parasite growth relative to the screen mean (all compounds = 100%); higher = less inhibition of parasite growth
# Conditions: 5 µM; 72 h; oxygen 21 %
# Method in brief: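 RH β-Gal–GFP Toxoplasma at MOI 1:5 was used to infect confluent human foreskin fibroblasts in 96-well plates within 2 h of pin-transferring compounds to 5 µM final. After 72 h at 21% O2, parasite number was determined by CPRG β-Gal assay against standard curves on the same plate. Growth is relative to the screen mean and averaged over two screens, with all compounds = 100%.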
row,Structure (SMILES),parasite growth [%]
1,CC(C)Oc1ccc2c(=O)c3cc(C(=O)O)ccc3oc2c1,81.9 ± 15
2,COc1ccc(NC(=O)c2ccc(-c3ccc(-c4noc(C)n4)cc3C)cc2)cc1OCCN(C)C,< 0
3,CC1(C)C(=O)NC2=C1C(=O)C(=O)c1ccccc12,< 0
4,C[C@]12CC[C@@H]3c4ccc(O)cc4C[C@@H](CCCCCCCCC[S+]([O-])CCCC(F)(F)C(F)(F)F)[C@H]3[C@@H]1CC[C@@H]2O (some centres undefined),43.7 ± 11
5,COCCOC(=O)C1=C(C)NC(C)=C(C(=O)OC/C=C/c2ccccc2)C1c1cccc([N+](=O)[O-])c1 (centres undefined) [Cilnidipine],27.9 ± 21
6,CC(CCc1ccc(O)cc1)NCCc1ccc(O)c(O)c1 (centres undefined) [Dobutamine hydrochloride],176 ± 7.3
7,C/N=C(/NC#N)NCCSCc1csc(NC(=N)N)n1 [Tiotidine],122 ± 30
8,O=c1ncccn1[C@@H]1O[C@H](CO)[C@@H](O)[C@H]1O [Zebularine],119 ± 12
9,CN(C)C/C=C(/c1ccc(Br)cc1)c1cccnc1 [Zimelidine dihydrochloride],126 ± 4.6
10,CCC(=O)NC1CCc2cccc(OC)c2C1 (centres undefined),84.3 ± 9.1
11,O=C(C=Cc1ccccc1)NC(NC(=S)Nc1ccc(Cl)cc1)C(Cl)(Cl)Cl (centres undefined),34.8 ± 9.4
12,N[C@@H](Cc1cc(-c2ccc(Cl)cc2Cl)cc(CP(=O)(O)O)c1O)C(=O)O,127 ± 26
13,CC1=Nc2ccc(Cl)cc2S(=O)(=O)N1 [Diazoxide],77.6 ± 16
14,O=C1C(=O)N(Cc2ccc(Cl)c(Cl)c2)c2ccccc21 [Apoptosis Activator 2],120 ± 3.4
15,COc1ccc([C@@H]2CNC(=O)C2)cc1OC1CCCC1 [(R)-(-)-Rolipram],106 ± 6
16,CCS(=O)(=O)N1CCC[C@@H]2CN3CCc4cc(OC)ccc4[C@@H]3C[C@@H]21,125 ± 31
17,CCOC(=O)C1=C[C@]2(CC)CCCN3CCc4c(n1c1ccccc41)[C@@H]32 [Vinpocetine],121 ± 10
18,CCCCNc1c(C(=O)OCC)c(C)nc2c1cnn2CC [Tracazolate hydrochloride],109 ± 5.9
19,COc1ccc(/C=C/C(=O)Nc2ccccc2C(=O)O)cc1OC [Tranilast],111 ± 30
20,CS(=O)(=O)Nc1c(O)ccc2c1CCCC2C1=NCCN1 (centres undefined),101 ± 12

row,Structure (SMILES),parasite growth [%]
1,CCCn1c(=O)c2[nH]c(C3CCCC3)nc2n(CCC)c1=O,103 ± 7
2,O=C1N(c2ccccc2)c2ccccc2C1(Cc1ccncc1)Cc1ccncc1 [Linopirdine dihydrochloride],56.5 ± 15
3,CCc1cc(-c2n[nH]c(C)c2-c2ccc3c(c2)OCCO3)c(O)cc1O,215 ± 12
4,O=C1Nc2ccc(I)cc2/C1=C/c1cc(Br)c(O)c(Br)c1,114 ± 18
5,Cc1ccc(=O)n(-c2ccccc2)c1 [Pirfenidone],128 ± 11
6,Cl/C(=C\n1cncn1)c1ccc(Cl)cc1Cl [Loreclezole hydrochloride],146 ± 12
7,O=C(NCCCN1CCC2(CC1)OCc1ccccc12)[C@H]1CCCN1Cc1ccccc1,136.9 ± 0.99
8,Nc1ncn([C@H]2C[C@H](O)[C@@H](CO)O2)c(=O)n1 [Decitabine],119 ± 9.9
9,COc1cc2c(cc1OC)-c1c/c(=N\c3c(C)cc(C)cc3C)n(C)c(=O)n1CC2 [Trequinsin hydrochloride],124 ± 37
10,O=c1cc(-c2cccc3c2Sc2ccccc2S3)oc(N2CCOCC2)c1,112 ± 15
11,CC(C)(C)[N+]([O-])=Cc1ccc(S(=O)(=O)O)cc1S(=O)(=O)O,86.3 ± 26
12,c1ccc2oc(C3=NCCN3)cc2c1 [2-BFI hydrochloride],109 ± 12
13,CCCCCCC(=O)OC1CC(C)(C)NC(C)(C)C1 [TMPH hydrochloride],123 ± 14
14,COc1ccc2[nH]c(I)c(CCNC(C)=O)c2c1 [2-Iodomelatonin],106 ± 4.9
15,Cn1cc(/C=C2\C(=O)Nc3cccnc32)c2ccccc21,131 ± 5.3
16,CC(=O)N[C@@H](Cc1c[nH]c2ccccc12)C(=O)OCc1cc(C(F)(F)F)cc(C(F)(F)F)c1,108 ± 52
17,COc1cc2c(cc1OC)-c1cc3nc4ccccc4nc3n1C(C)(C)C2,< 0
18,CC1C(=O)OC2C(O)C34C5CC(C(C)(C)C)C36C(OC(=O)C6O)OC4(C(=O)O5)C12O (centres undefined) [Ginkgolide B],82.1 ± 27
19,O=c1cc(N2CCOCC2)oc2c(-c3ccccc3)cccc12,129 ± 26
